Reference: PubChem BioAssay (NCATS)
Inconclusive results are not listed. Active and inactive are the calls of the source. Unless noted, calls follow the shape of the dose curve; as a rule, active = well fitted curve in the direction sought with a large enough effect; inconclusive = small, poorly fitted or top-dose-only effect, or another doubt; inactive = no such curve, though single readings can be large; an effect the other way counts as inactive or inconclusive.

How the values were obtained:
[1] = molecular target: DNA repair nuclease/redox regulator APEX1 (Homo sapiens) (UniProt P27695); experiment: qHTS Validation Assay for Inhibitors of the Human Apurinic/apyrimidinic Endonuclease 1 (APE1) (AID 1705;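 also: TAMRA fluorescence gain over two minutes as APE1 cuts a quenched THF abasic duplex; series mostly up to about 57 µM; % is scaled to controls: 0 for no effect and ±100 for the full control effect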)
Summary of the method: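 Endonuclease activity of human APE1 is followed as dequenching when the enzyme incises a tetrahydrofuran abasic site in a short duplex labelled 5'-TAMRA/3'-BHQ-2 (50 nM final), after 15 min enzyme–compound preincubation at room temperature.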

[2] = molecular target: Endonuclease 4 (Escherichia coli (strain K12)) (UniProt P0A6C1); experiment: Counterscreen for APE1 Inhibitors: qHTS Validation Assay for Inhibitors of Endonuclease IV (AID 1708); also: % is scaled to controls: 0 for no effect and ±100 for the full control effect
Summary of the method: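 E. coli EndoIV at 2 nM final, preincubated 15 min at room temperature with compound, then 50 nM TAMRA/BHQ-2 THF abasic-site duplex added. Buffer: 50 mM Tris-HCl pH 7.5, 50 mM NaCl, 2 mM MgCl2, 1 mM DTT, 0.01% Tween-20. Kinetic fluorescence increase, third minus first read.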

[3] = qHTS for differential inhibitors of proliferation of Plasmodium falciparum line 7G8 (AID 1815);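 also: parasite growth measured after three days of incubation; plate controls were vehicle wells for no effect and reference inhibitor wells for full effect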
[4] = qHTS for differential inhibitors of proliferation of Plasmodium falciparum line GB4 (AID 1816); settings: Potency: Plasmodium falciparum GB4 proliferation inhibition;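 also: parasite growth measured after 72 h incubation; 0% = vehicle DMSO and -100% = reference inhibitor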
[5] = qHTS for differential inhibitors of proliferation of Plasmodium falciparum line D10 (AID 1877);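 also: parasites grown with compound for 72 h before DNA staining; plate controls were vehicle wells for no effect and reference inhibitor wells for full effect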
[6] = qHTS for differential inhibitors of proliferation of Plasmodium falciparum line Dd2 (AID 1882); settings: Potency: Plasmodium falciparum Dd2 proliferation inhibition;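 also: series mostly up to about 29 µM; plate controls were DMSO vehicle for no effect and 0.29 µM artemisinin for full effect; nearly all actives have a fitted effect of over 65% in size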
Summary of the method: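 Dd2-infected erythrocytes (0.3% parasitemia, 2.5% hematocrit final) incubated with compound 72 h at 37 C, 5% CO2; lysed with saponin/Triton buffer containing SYBR Green I, incubated overnight in the dark, then read by fluorescence (485/535 nm). Normalized to 0.29 uM artemisinin and DMSO.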

[7] = molecular target: Ferritin light chain (Equus caballus) (UniProt P02791); experiment: qHTS Validation Assay for Identification of Novel General Anesthetics (AID 2323); also: series mostly up to about 77 µM; % is scaled to controls: 0 for no effect and ±100 for the full control effect
Summary of the method: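 Apoferritin from horse spleen (10 uM) was mixed with 1-aminoanthracene at 50% saturation in PBS, then compounds were added. After 10 min at room temperature, fluorescence was read (ex 380 nm, em 535 nm) and normalized to free-probe and complex controls.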

[8] = molecular target: ATP-dependent DNA helicase Q1 (Homo sapiens) (UniProt P46063); experiment: qHTS Validation Assay for Inhibitors of RecQ-Like Dna Helicase 1 (RECQ1) (AID 2353);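 also: plate controls were DMSO vehicle for no effect and enzyme-free control for full effect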
Summary of the method: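 50 nM RECQ1T1 preincubated 15 min with compound in Tris pH 8.0 buffer with MgCl2, DTT, Tween-20 and 2.5 ug/ml poly(dI-dC); started with 200 nM TAMRA/BHQ-2 forked duplex and 2 mM ATP. Unwinding read as fluorescence (525/598 nm), two reads 2 h apart.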

[9] = molecular target: RecQ-like DNA helicase BLM (Homo sapiens) (UniProt P54132); experiment: qHTS Validation Assay for Inhibitors of Bloom's syndrome helicase (BLM) (AID 2364);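 also: plate controls were DMSO vehicle for no effect and enzyme-free control for full effect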
Summary of the method: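 50 nM BLM preincubated 15 min at room temperature with compound in pH 8.0 Tris buffer containing 2.5 ug/ml poly(dI-dC); started with 200 nM TAMRA/BHQ-2 forked duplex and 2 mM ATP (final). Unwinding read as TAMRA fluorescence increase, two reads 2 h apart.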

[10] = Validation screen for small molecules that induce DNA re-replication in MCF 10A normal breast cells (AID 463097); also: 0% is about no effect; nearly all actives have a fitted effect of over 60% in size
Summary of the method: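 DNA re-replication was detected as a rise in nuclei with elevated Hoechst fluorescence after a 48 hr compound exposure of MCF 10A cells at 37 C.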

[11] = Quantitative high throughput screen for delayed death inhibitors of the malarial parasite plastid, 48 hour incubation (AID 488752); also: % is scaled to controls: 0 for no effect and ±100 for the full control effect; nearly all actives have a fitted effect of over 65% in size
Summary of the method: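 Erythrocytes infected with firefly luciferase-expressing P. falciparum (2% hematocrit, 0.1% parasitemia) cultured with compound for 48 h at 37 C, 5% CO2, in RPMI 1640/0.5% Albumax. Growth inhibition read as loss of luminescence.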

[12] = molecular target: M-phase phosphoprotein 8 (Homo sapiens) (UniProt Q99549); experiment: qHTS Validation Assay for Inhibitors for MPP8 Chromodomain Interactions with Methylated Histone Tails (AID 488949);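 also: AlphaScreen signal from MPP8 chromodomain bound to biotinylated H3K9me3 peptide; top concentration of the series differs between compounds; % is scaled to controls: 0 for no effect and ±100 for the full control effect; nearly all actives have a fitted effect of over 55% in size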
Summary of the method: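 Disruption of the preformed MPP8–trimethyl-H3K9 peptide complex (both 50 nM, 30 min, RT) is measured after 30 min compound exposure, using AlphaScreen proximity beads; aurintricarboxylic acid titration serves as plate control.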

[13] = molecular target: Transient receptor potential cation channel subfamily V member 1 (Homo sapiens) (UniProt Q8NER1); experiment: HTS Assay for Compounds that Act as Enhancers of the Vanilloid Receptor 1 (AID 488979); also: 0% is about no effect
Summary of the method: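 TRPV1 cells loaded with Fluo-8 calcium dye; compound added and Ca2+ signal (ex 480/em 520 nm) followed 3 min, then capsaicin at EC20 added and read 2 more min to detect enhancement.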

[14] = molecular target: Thyrotropin receptor (Homo sapiens) (UniProt P16473); experiment: qHTS Assay for Antagonists of the Thyroid Stimulating Hormone Receptor (AID 488980); also: series mostly up to about 58 µM; 0% is about no effect
Summary of the method: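 Cells expressing human TSHR (HEK293) are dispensed in HBSS/HEPES containing 70 uM RO 20-1724, compound is added, then TSH at EC80 (4 nM final). Antibody in lysis buffer follows, 30 minutes at room temperature before HTRF detection.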

[15] = molecular target: Thyrotropin-releasing hormone receptor (Homo sapiens) (UniProt P34981); experiment: qHTS for Small Molecule Agonists and Allosteric Enhancers of Human TRH Receptor: Validation Screen for Agonists (AID 493127;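 active = calcium activation more than 3 SD above the typical response in the agonist read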; also: 0% is about no effect); settings: TRH receptor agonist cell assay; at 2 µM; hits give high values
Summary of the method: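 TRHR cells loaded with fluo-8 calcium dye; FDSS kinetic fluorescence (Ex 480/Em 530) read at 1 s/cycle after 23 nL compound addition. Agonist-mode calcium response recorded before the 10 nM TRH (EC20) addition.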

[16] = molecular target: Galactokinase (Homo sapiens) (UniProt P51570); experiment: qHTS Validation Assay for Inhibitors of Human Galactokinase (GALK) (AID 493189); also: 0% is about no effect
Summary of the method: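 Compounds were pin-transferred into ATP buffer, then GALK-galactose mix was added (final 5 nM enzyme, 100 uM galactose, 35 uM ATP). After 1 h at room temperature, remaining ATP was measured luminescently.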

[17] = Validation screen for small molecules that induce DNA re-replication in SW480 colon adenocarcinoma cells (AID 504364); also: 0% is about no effect
Summary of the method: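 SW480 cells (250/well) exposed 48 h at 37 C, 5% CO2, then Hoechst-stained 40 min. Nuclear DNA content imaged by fluorescence scanning (405 nm excitation, 500-530 nm emission); re-replication scored as increased nuclei with elevated intensity.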

[18] = system: Zika virus NS2B-NS3 protease; experiment: Primary screen GU AMC qHTS for Zika virus inhibitors (AID 1347154);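 also: 0% = no-inhibitor control and -100% = no-enzyme control; nearly all actives have a fitted effect of over 70% in size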
Summary of the method: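 Unlinked Zika NS2B hydrophilic domain–NS3 protease complex at 25 nM in 10 mM Tris-HCl pH 8.0, 0.01% Tween 20, with an AMC peptide substrate. Fluorescence change (340/450 nm) over 15 min at room temperature, normalized to controls, fitted to 4-parameter Hill.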

[19] = Primary qHTS for small molecule stabilizers of the endoplasmic reticulum resident proteome: Secreted ER Calcium Modulated Protein (SERCaMP) assay (AID 1508630); also: % is scaled to controls: 0 for no effect and ±100 for the full control effect
Summary of the method: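 GLuc-SERCaMP-expressing SH-SY5Y cells, pretreated 16 h with compound, are challenged with thapsigargin to empty ER calcium stores; after 4 h, coelenterazine is added directly to the medium and luminescence is imaged.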

Transient receptor potential cation channel subfamily V member 1 (Homo sapiens), sequence (Q8NER1 whole entry, looked up): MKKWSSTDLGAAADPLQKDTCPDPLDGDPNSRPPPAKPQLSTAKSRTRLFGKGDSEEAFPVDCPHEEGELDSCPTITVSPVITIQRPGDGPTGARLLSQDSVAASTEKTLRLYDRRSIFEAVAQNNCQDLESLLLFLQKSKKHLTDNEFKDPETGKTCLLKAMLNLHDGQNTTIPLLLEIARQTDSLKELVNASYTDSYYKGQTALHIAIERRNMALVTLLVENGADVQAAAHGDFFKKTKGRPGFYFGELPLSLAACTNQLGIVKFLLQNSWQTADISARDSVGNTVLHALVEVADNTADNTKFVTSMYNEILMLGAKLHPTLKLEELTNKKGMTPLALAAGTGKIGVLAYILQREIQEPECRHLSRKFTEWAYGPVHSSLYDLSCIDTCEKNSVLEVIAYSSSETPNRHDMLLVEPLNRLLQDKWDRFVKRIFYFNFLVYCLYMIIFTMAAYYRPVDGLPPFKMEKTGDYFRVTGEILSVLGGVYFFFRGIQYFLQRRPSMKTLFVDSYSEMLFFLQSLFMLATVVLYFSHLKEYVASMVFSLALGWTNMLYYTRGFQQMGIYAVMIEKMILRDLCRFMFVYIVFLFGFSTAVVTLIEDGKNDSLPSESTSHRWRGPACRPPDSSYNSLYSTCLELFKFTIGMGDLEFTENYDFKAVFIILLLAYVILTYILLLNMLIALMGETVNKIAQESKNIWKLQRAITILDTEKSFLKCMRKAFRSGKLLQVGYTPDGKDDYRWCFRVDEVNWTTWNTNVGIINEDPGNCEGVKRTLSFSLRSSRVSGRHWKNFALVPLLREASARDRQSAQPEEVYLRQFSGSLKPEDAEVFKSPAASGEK
RecQ-like DNA helicase BLM (Homo sapiens), sequence (P54132 whole entry, looked up): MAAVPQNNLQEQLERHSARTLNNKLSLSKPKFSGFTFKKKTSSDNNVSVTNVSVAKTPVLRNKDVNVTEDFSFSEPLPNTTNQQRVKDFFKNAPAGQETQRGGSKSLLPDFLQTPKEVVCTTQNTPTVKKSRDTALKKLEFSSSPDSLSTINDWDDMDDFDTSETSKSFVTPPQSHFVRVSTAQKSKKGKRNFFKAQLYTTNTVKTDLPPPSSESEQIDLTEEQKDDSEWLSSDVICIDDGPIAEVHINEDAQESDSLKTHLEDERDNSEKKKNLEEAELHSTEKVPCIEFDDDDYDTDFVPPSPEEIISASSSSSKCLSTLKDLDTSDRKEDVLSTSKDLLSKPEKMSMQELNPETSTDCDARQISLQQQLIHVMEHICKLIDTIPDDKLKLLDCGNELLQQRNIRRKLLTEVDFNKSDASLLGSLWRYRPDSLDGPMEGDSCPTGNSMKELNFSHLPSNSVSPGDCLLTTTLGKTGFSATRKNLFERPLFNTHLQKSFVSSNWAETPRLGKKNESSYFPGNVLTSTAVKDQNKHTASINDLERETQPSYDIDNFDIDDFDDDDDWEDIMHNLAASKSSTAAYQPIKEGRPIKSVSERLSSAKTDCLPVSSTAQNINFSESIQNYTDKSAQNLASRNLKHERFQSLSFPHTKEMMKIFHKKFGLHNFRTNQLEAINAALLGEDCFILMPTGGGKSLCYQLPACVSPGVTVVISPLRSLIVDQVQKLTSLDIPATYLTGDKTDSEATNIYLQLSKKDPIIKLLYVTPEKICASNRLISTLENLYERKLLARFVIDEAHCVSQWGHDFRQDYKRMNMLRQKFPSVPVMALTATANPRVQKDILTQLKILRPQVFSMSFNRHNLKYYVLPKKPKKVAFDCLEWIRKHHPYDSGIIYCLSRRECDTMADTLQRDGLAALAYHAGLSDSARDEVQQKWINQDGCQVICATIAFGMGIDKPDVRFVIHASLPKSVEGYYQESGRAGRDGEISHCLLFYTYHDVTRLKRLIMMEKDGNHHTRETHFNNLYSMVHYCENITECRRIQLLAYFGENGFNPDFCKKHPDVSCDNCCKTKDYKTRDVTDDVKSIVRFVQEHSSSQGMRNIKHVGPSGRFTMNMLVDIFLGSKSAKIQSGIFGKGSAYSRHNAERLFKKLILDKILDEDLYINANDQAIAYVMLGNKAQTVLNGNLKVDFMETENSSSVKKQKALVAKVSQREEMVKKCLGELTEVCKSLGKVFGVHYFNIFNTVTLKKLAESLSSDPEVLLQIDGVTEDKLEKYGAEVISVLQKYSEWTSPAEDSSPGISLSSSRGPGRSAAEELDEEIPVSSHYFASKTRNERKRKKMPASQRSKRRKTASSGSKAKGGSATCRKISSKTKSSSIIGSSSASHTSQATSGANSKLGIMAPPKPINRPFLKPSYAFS
DNA repair nuclease/redox regulator APEX1 (Homo sapiens), sequence (P27695 whole entry, looked up): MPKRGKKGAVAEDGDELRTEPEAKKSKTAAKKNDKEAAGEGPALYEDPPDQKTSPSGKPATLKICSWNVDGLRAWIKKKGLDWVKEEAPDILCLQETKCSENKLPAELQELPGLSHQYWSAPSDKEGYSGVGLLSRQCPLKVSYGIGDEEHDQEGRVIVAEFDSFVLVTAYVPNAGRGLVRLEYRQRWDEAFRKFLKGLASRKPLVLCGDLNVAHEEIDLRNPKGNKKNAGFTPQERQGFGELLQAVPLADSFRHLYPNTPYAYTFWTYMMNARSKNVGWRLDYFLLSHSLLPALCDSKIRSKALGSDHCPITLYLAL
Thyrotropin-releasing hormone receptor (Homo sapiens), sequence (P34981 whole entry, looked up): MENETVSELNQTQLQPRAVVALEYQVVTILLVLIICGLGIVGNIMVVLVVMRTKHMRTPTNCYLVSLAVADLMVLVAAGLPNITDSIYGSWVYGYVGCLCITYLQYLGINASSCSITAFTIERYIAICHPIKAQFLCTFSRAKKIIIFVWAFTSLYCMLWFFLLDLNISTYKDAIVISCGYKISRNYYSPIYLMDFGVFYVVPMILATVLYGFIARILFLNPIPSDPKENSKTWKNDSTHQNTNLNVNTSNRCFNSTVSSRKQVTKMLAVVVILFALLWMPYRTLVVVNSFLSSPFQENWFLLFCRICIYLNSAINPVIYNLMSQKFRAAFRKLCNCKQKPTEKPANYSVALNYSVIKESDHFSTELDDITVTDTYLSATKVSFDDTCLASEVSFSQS
Thyrotropin receptor (Homo sapiens), sequence (P16473 whole entry, looked up): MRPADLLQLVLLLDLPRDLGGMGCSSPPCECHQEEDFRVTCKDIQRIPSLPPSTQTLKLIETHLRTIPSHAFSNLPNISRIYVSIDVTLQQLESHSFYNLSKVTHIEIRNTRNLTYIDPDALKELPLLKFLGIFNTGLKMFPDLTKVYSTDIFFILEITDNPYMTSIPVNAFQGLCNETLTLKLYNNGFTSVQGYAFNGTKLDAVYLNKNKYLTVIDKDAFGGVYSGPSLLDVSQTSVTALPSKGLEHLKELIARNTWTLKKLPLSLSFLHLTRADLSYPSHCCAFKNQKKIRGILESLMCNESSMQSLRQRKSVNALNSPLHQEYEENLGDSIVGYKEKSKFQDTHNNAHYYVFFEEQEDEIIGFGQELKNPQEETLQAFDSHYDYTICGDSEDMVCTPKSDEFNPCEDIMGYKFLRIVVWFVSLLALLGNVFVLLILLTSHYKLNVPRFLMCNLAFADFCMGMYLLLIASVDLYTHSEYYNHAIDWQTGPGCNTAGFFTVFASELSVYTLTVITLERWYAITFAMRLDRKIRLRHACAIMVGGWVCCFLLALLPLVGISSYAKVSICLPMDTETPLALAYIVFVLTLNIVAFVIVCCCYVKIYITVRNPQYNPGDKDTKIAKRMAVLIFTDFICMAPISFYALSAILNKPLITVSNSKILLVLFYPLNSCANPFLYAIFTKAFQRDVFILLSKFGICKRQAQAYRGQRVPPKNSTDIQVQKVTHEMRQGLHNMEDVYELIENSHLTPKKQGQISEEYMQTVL
ATP-dependent DNA helicase Q1 (Homo sapiens), sequence (P46063 whole entry, looked up): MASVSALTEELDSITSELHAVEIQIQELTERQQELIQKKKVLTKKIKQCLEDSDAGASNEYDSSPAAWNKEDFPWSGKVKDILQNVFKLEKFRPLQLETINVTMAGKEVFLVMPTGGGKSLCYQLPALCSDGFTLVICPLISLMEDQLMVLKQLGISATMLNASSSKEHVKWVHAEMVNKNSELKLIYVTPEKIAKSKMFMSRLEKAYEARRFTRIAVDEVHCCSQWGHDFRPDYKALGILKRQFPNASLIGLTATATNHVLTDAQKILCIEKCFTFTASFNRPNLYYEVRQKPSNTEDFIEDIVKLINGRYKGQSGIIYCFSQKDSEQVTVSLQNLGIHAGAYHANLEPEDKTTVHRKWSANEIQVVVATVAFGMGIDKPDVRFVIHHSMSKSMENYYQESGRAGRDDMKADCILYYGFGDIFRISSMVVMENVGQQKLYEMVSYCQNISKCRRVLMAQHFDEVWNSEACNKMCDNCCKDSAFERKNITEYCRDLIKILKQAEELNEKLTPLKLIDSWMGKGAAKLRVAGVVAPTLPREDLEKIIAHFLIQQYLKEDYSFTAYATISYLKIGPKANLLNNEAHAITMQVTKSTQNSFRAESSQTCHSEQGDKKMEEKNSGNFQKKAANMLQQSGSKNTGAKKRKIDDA
Ferritin light chain (Equus caballus), sequence (P02791 2-175 limits assumed): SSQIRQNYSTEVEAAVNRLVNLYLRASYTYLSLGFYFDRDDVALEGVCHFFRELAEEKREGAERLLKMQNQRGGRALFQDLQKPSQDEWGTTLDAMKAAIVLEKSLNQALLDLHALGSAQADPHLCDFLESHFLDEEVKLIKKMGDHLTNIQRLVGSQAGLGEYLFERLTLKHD
Galactokinase (Homo sapiens), sequence (P51570 whole entry, looked up): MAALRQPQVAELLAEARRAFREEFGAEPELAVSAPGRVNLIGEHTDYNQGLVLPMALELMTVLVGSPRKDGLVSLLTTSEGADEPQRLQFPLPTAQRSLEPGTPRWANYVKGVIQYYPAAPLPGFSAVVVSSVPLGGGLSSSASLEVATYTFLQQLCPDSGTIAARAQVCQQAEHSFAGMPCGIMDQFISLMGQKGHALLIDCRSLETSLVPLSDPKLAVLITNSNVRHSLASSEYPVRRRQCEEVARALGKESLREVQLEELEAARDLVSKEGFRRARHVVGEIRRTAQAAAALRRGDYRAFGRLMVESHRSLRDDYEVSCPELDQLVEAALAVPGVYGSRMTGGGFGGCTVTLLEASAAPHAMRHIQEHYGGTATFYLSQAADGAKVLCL

Cn1cnc2c(NC3CCCC3)ncnc21
inactive: Potency [1] | Potency [2] | Potency [3] | Potency [4] | Potency [5] | Potency [6] | outcome [7] | Potency [8] | Potency [9] | Potency [10] | Potency [11] | Potency [12] | outcome [13] | outcome [14] | activation [15] 0.875% | outcome [16] | outcome [17] | Potency [18] | Potency [19]
